PubChem BioAssay (NCATS)
Inconclusive results are not listed. Calls of active or inactive are those of the source. Unless noted, calls come from the whole dose curve; as a rule, active = well fitted curve in the direction sought with a large enough effect; inconclusive = small, poorly fitted or top-dose-only effect, or another doubt; inactive = no such curve, though single readings can be large; an effect the other way counts as inactive or inconclusive.

How the values were obtained:
[1] = S16 Schwann cell PMP22 intronic element beta-lactamase assay (AID 624044; calls by dose curve; note: potency is the fitted concentration of half-maximal effect; nearly all actives have a fitted effect of over 15% in size)
Procedure, shortened: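 Beta-lactamase reporter under a PMP22 intronic regulatory element in stable S16 rat Schwann cells; 24 h compound exposure. 460 nm blue signal normalized between DMSO (0%) and potassium clavulanate, with 535 nm FRET tracking viability; curves classed by r2 and response.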

[2] = Cytotoxicity counterscreen for NFkB agonists and antagonists (AID 624476);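 note: cells exposed to compound for 48 hours; % is set by controls: 0 for no effect and ±100 for the full control effect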
[3] = qHTS Assay for Identification of Small Molecule Agonists for NFkB Signaling Pathway. (AID 624478);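 note: compounds tested together with TNF alpha at its EC50 of 10 pM; 0% is about no effect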
Procedure, shortened: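 Compounds were added with 10 pM TNF alpha (EC50 level) to ME-180 NFkB-bla cells in low-serum Opti-MEM and incubated 5 hrs at 37 C. Beta-lactamase FRET read-out used 405 nm excitation and 460 and 530 nm emission.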

[4] = Cell Proliferation Assay against the TMD8 Cell Line (AID 651645); conditions: TMD8 DLBCL cell line proliferation/viability; at 46.1 µM (top of the series);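 note: cells exposed to compound for 48 h before reading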
Procedure, shortened: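 Luminescent ATP read-out (CellTiter-Glo, 15 min RT) after 48 h compound exposure of log-growing TMD8 cells at 37C; percent activity scaled between DMSO as 100% and 9.2 uM bortezomib final as 0%.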

[5] = Cell Proliferation Assay against the HBL1 Cell Line (AID 651646); conditions: HBL1 DLBCL cells; at 46.1 µM (top of the series);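 note: cells exposed to compound for 48 h before reading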
Procedure, shortened: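 CellTiter-Glo luminescence after 48 h compound exposure at 37C gives percent activity, with DMSO as 100% and 9.2 uM bortezomib final as 0%. Cells: 500 log-phase HBL1 per well, RPMI plus 5% FBS.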

[6] = biological target: Glutaminase kidney isoform, mitochondrial (Homo sapiens) (UniProt O94925); test: qHTS for Inhibitors of Glutaminase (GLS): LOPAC Validation (AID 624146); note: potency is the fitted concentration of half-maximal effect; nearly all actives have a fitted effect of over 60% in size
Glutaminase kidney isoform, mitochondrial (Homo sapiens), sequence (O94925 whole entry, looked up, canonical isoform): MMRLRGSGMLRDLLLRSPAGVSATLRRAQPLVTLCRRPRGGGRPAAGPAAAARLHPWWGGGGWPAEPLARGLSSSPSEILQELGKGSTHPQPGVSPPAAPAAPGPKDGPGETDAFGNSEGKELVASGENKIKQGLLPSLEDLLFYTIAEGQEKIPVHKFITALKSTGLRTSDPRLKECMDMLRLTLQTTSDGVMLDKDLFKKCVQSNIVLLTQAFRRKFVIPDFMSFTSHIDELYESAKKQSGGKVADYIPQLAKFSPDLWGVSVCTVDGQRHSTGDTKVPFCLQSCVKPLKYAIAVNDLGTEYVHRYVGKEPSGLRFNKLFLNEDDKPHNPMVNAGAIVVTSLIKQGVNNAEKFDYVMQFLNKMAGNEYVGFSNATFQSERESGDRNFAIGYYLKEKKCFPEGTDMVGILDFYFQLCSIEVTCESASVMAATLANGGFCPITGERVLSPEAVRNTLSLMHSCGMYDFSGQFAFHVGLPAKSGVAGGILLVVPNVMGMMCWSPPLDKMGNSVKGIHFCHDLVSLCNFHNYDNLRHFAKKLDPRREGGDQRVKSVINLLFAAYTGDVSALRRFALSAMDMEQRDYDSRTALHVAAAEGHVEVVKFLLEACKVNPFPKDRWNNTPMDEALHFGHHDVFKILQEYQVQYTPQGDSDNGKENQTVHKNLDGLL
Procedure, shortened: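 Glutamate formation by hKGA was monitored fluorometrically using coupled glutamate oxidase, HRP and Amplex Red. Substrate was added as 1 mM L-glutamine solution; incubation was 30 min at RT after an initial read.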

[7] = qHTS of Trypanosoma Brucei Inhibitors: LOPAC Validation (AID 624147); note: 0% is about no effect
Procedure, shortened: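 Activity of T. brucei pyruvate kinase was followed by Kinase-Glo Plus luminescence after the enzyme reacted 45 min at room temperature with 130 uM ADP (final) and substrate. Test compounds were added before ADP at multiple concentrations.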

[8] = biological target: Glucagon-like peptide 1 receptor (Homo sapiens) (UniProt P43220); test: qHTS of GLP-1 Receptor Agonists: LOPAC Validation (AID 624148);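 note: luminescence from a luciferase reporter switched on by cAMP; 0% is about no effect; higher luminescence signal means agonism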
Glucagon-like peptide 1 receptor (Homo sapiens), sequence (P43220 whole entry, looked up): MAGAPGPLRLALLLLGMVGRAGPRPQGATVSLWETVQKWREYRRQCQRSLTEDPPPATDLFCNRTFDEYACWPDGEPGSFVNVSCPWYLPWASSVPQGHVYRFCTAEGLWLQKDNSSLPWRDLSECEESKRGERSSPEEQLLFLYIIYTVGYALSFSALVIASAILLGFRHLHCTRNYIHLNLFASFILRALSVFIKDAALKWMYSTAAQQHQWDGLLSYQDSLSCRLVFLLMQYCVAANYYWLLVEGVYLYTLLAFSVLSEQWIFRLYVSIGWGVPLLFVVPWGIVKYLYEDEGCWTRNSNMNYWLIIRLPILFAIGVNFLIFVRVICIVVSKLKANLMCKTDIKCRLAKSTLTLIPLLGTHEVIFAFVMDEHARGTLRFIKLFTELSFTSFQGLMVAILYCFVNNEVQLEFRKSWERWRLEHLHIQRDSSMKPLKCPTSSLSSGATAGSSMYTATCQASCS
Procedure, shortened: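 Agonism scored as increased luciferase luminescence driven by cAMP in HEK293 clones carrying GLP-1R. Cells settled 12 hours, received compound for 4-6 hr at 37 deg C, 5% CO2, and were read after 12 min detection reagent at RT.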

[9] = qHTS of Nrf2 Activators: LOPAC Validation (AID 624149); note: 0% is about no effect
Procedure, shortened: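 Luciferase signal from ARE activation, read with Steady-Glo after 30 min at room temperature. Compounds were pin-transferred onto AREc32_Fluc cells (1000/well, OPTI-MEM/5% FBS, seeded overnight) and left 24 hr at 37 deg C.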

[10] = HTS Assay for Allosteric Antagonists of the Human D2 Dopamine Receptor: Hit Validation in HTRF (AID 624455);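 note: stable D1 dopamine receptor cell line scored for blocking the D1 response; % is set by controls: 0 for no effect and ±100 for the full control effect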
Procedure, shortened: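 Inhibition of the D1-mediated response was measured by HTRF. Cells used were a line stably expressing the D1 dopamine receptor.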

[11] = qHTS Assay for Identification of Small Molecule Antagonists for NFkB Signaling Pathway. (AID 624479; calls by dose curve;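 note: pathway stimulated with TNF alpha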; note: potency is the fitted concentration of half-maximal effect)
[12] = S16 Schwann cell PMP22 intronic element firefly luciferase assay (AID 624032); note: nearly all actives have a fitted effect of over 30% in size; note: potency is the fitted concentration of half-maximal effect
Procedure, shortened: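 Luciferase reporter of PMP22 intronic-element expression in stably transfected S16 rat Schwann cells, read by ONE-Glo luminescence after 24 h compound exposure at 37 C. Activity scaled between DMSO (0%) and positive-control PTC124; concentration-effect curves quality-classified.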

For O=c1[nH]cc(F)c(=O)[nH]1, the Potency [1] was 5.62 µM (active).

For CC1=C2C[C@@H]3[C@@H](CC=C4C[C@@H](O)CC[C@@]43C)[C@@H]2CC[C@]12O[C@H]1C[C@H](C)CN[C@H]1[C@H]2C, the Potency [2] was “inactive”, the outcome [3] was “inactive” and the viability (% of control) [4] was 62.9%. It also gave a viability, percent of control [5] of 69.1%.

In the case of COC[C@H]1OC(=O)c2coc3c2[C@@]1(C)C1=C(C3=O)C2CCC(=O)[C@@]2(C)C[C@H]1OC(C)=O (stereo not given in full), the Potency [6] is reported as 11.2 µM (active), the outcome [7] is reported as “inactive” and the outcome [8] is reported as “inactive”. For the same compound, the outcome [9] was “inactive”, the Potency [10] was “inactive” and the outcome [3] was “inactive”. For the same compound, the Potency [11] was 13.3 µM (active), the viability (% of control) [4] was 17.1% and the viability, percent of control [5] was 61.7%.

With COc1cc([C@@H]2c3cc4c(cc3[C@H](O)[C@H]3COC(=O)[C@H]23)OCO4)cc(OC)c1OC the Potency [12] was 0.0128 µM (active), the Potency [1] was 0.0224 µM (active) and the Potency [2] was “inactive”.

For C[C@@H]1[C@@H](CC(C[C@H]2O[C@@H]3O[C@]4(C)CC[C@@H]5[C@H](C)CC[C@@H]([C@H]2C)[C@@]35OO4)C[S+](=O)([O-])c2ccc(COC(=O)N(C)C)cc2)O[C@@H]2O[C@]3(C)CC[C@H]4[C@H](C)CC[C@@H]1[C@@]24OO3 (stereo not given in full), the Potency [2] was “inactive”, the outcome [3] was “inactive” and the viability (% of control) [4] was 5.05%. The viability, percent of control [5] was 39.8%.

With O=c1c(O)c(-c2ccc(O)c(O)c2)oc2cc(O)cc(O)c12 the Potency [11] was 14.9 µM (active), the viability (% of control) [4] was 46.1% and the viability, percent of control [5] was 56.5%.

In the case of COC1(CS(=O)c2ccccc2)CCN(CCc2c[nH]c3ccc(F)cc23)CC1 (stereo not given), the Potency [2] is reported as “inactive”, the outcome [3] is reported as “inactive” and the Potency [11] is reported as “inactive”. The viability (% of control) [4] was 79.9% and the viability, percent of control [5] was 108%.

For CC(=O)Nc1nnc(S(N)(=O)=O)s1, the Potency [12] was “inactive”.
